Compound activity (PubChem)
gsp ag – agonists of gsp mutant (McCune-Albright syndrome); gsp mutant cells, cAMP HTRF, 30 min; Potency, µM (titrated, usually from 76.9 µM), for the others: at the top dose activation (cAMP increase), most hits filed as activators; hit rate 0.13% among 340,000; AID 624287; active means well fitted activation curve with a large enough effect; inconclusive means small, poorly fitted or top-dose-only effect, or another doubt; inactive means no such curve, though single readings can be large or run the other way; cell line not stated here;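 further: phosphodiesterase inhibitor Ro 20-1724 added with compounds to block cAMP breakdown; potency means the concentration at half of the fitted maximal effect; nearly all actives have a fitted effect of over 60% in size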
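Cells in DMEM/10% FBS with G418 were pretreated with compounds in DMSO plus […] (300 uM stock) for 30 min at 37C. cAMP was measured by HTRF (cAMP-d2 plus anti-cAMP antibody-K) after 30 min at room temperature.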
gsp antag – gsp mutant antagonism | Potency, µM (doses to about 76.9 µM), for inactives: at the highest dose activity change, negative = inhibition, usual class: inhibitors | hit rate 0.4% among 340,000 | gsp-mutant cells, cAMP HTRF, 30 min; calls by dose curve; cell line not stated here;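 further: intracellular cAMP measured with PDE inhibitor Ro 20-1724 present during compound exposure; potency means the concentration at half of the fitted maximal effect; on the % scale 0 is the no-effect control and ±100 the full control effect; nearly all actives have a fitted effect of over 65% in size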
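Measurement of cellular cAMP by homogeneous time-resolved fluorescence following a 30 min compound exposure at 37C. The PDE inhibitor […] was present throughout; the assay buffer was DPBS with 0.05% BSA and 0.005% Tween 20.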
RXFP1 agonist – activates the human relaxin receptor RXFP1; Potency, µM (top dose mostly 57.5 µM), without a hit: at the highest dose activation, actives largely listed as activators; Q9HBX9; AID 2676; HEK293T-RXFP1 cAMP TR-FRET, 30 min; response scale: percent of porcine relaxin response, buffer zero; hit rate 0.3% among 370,000; active means well fitted activation curve with a large enough effect; inconclusive means small, poorly fitted or top-dose-only effect; further: potency means the concentration at half of the fitted maximal effect; on the % scale 0 is the no-effect control and ±100 the full control effect; nearly all actives have a fitted effect of over 60% in size
Target sequence (Q9HBX9 whole entry, looked up): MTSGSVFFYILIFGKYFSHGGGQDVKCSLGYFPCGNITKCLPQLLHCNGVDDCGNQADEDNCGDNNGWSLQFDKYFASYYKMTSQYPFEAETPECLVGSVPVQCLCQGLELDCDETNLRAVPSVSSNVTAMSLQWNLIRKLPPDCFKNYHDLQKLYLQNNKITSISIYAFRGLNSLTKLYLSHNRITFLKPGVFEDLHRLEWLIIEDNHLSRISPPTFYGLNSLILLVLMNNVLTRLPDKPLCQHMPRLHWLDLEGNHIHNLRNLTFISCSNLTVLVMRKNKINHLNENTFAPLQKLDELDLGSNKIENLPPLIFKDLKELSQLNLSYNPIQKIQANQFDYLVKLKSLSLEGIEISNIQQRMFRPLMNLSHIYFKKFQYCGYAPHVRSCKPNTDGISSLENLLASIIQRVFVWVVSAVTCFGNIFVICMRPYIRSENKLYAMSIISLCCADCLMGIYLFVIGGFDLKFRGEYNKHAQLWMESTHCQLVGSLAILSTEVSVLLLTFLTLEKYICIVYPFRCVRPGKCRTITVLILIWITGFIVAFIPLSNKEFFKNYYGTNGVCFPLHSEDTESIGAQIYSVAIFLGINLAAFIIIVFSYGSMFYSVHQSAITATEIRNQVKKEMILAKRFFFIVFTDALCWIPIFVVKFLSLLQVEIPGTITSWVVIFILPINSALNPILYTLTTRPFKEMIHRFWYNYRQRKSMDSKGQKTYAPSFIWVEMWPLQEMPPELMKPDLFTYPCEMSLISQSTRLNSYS
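HEK293 cells stably expressing RXFP1, treated 30 min at 37C with compounds plus PDE4 inhibitor Ro 20174; cAMP measured by HTRF TR-FRET. Normalized to buffer and 29 nM porcine relaxin; EC50 by Hill fit.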
TSHR antag – human thyrotropin receptor antagonism | P16473 | TSHR-expressing cells, TSH-stimulated cAMP HTRF, 2 h; active compounds read low | activity change, negative = inhibition, % at 11.5 µM | hit rate 0.2% among 330,000;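 active means activity change below a set negative limit, meaning inhibition stronger than a set level, cut at about -70% in these data; inconclusive means activity change between two set negative limits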; further: on the % scale 0 is the no-effect control and ±100 the full control effect
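Antagonism was scored as loss of TSH-driven cAMP in TSHR cells, stimulated with 4nM TSH (EC80) for 2 hours at 37 deg C and detected by homogeneous HTRF competition immunoassay.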
RXFP1 antag – blocks the human relaxin receptor RXFP1. Q9HBX9. HEK293-RXFP1, relaxin-stimulated cAMP HTRF, 30 min; active compounds read low. activity change, negative = inhibition, % at 57.5 µM. hit rate 0.59% among 350,000. AID 1259400;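 active means activity change of -60% or lower, but not beyond a set lower limit; inconclusive means change between -60% and -40%, or beyond the set limit; inactive means change above -40%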; further: on the % scale 0 is the no-effect control and ±100 the full control effect
Starred values were filed as active, the others as inactive; ? = inconclusive; / = no result shown; [ ] = dose if it differs, or a comment. An excerpt weighted towards active compounds, which were near 1% of everything screened.

SMILES | gsp ag | gsp antag | RXFP1 agonist | TSHR antag | RXFP1 antag
O=C1N=c2ccccc2=C1c1sc(Nc2cccc(O)c2)nc1O | -61.3% | ? | 0.5% | -8.2 | -8.6
COc1cccc(OC(=O)CSc2nnc(-c3ccccc3OC)o2)c1 | / | / | -4.9% | / | -11.4
O=C(COc1ccc(/C=N/NC(=O)C(=O)N2CCCCC2)cc1)Nc1ccccc1Cl | 3.0% | -18.4% | -1.1% | -7.5 | -73.1*
CSc1ccc(CCNC(=O)CCc2nnc3ccc(N4CCCCC4)nn23)cc1 | 20.8% | 3.2% | 8.0% | 2.1 | /
O=C(COC(=O)CCc1nc2ccccc2s1)NC(=O)NCc1ccco1 | 1.0%[15.4 µM] | 11.2µM* | 0.1% | 24.7 | -8.8
O=C(CCCn1c(=S)[nH]c2cc3c(cc2c1=O)OCO3)NCc1ccco1 | 3.7%[15.4 µM] | 9.9% | 6.2% | -12.0 | -63.6*
C/C(N)=C(/C#N)C(=O)CSc1nn(-c2ccc(Cl)cc2)c(=S)s1 | -8.6% | 50.1µM* | 10.3% | -24.3 | -4.8
S=c1nc[nH]c2c1[nH]c1ccccc12 | 12.6µM* | 55.0% | 7.08µM* | 154.1 | 18.6
CCOc1ccc(C(=O)Nc2ccc3oc(-c4ccncc4)nc3c2)cc1 | / | / | 23.6% | / | -9.1
Oc1cccc(C2c3[nH]c4ccccc4c3CCN2Cc2ccc3c(c2)CCO3)c1 (stereo not drawn) | 10.0%[15.4 µM] | -5.4% | -0.2% | -6.8 | -60.8*
Cc1cc(C)c2cc(C(=O)Nc3ccc(C)c(F)c3)[nH]c2c1 | 25.4% | -4.2% | 0.6% | -1.1 | -15.1
CO[C@@H]1[C@@H](OC2OC(C)C(OC3CC(C)(O)C(O)C(C)O3)C(N(C)C)C2O)[C@@H](CC=O)C[C@@H](C)[C@@H](OC2CCC(N(C)C)C(C)O2)/C=C/C=C/C[C@@H](C)OC(=O)C[C@H]1OC(C)=O (stereo partly drawn) | / | / | / | / | -8.9
O=C(NC1CCCCC1)c1cc2cc(Br)ccc2o1 | -11.2% | -1.5% | 0.4% | -20.7 | -6.2
CCC(=O)N1CCN(c2ccc(NC(=O)c3cc4ccccc4o3)cc2Cl)CC1 | 6.3% | 20µM* | 3.6% | -36.1 | -33.2
CC1C/C(=C/c2ccccn2)C(=O)/C(=C/c2ccccn2)C1 (stereo not drawn) | -0.1%[15.4 µM] | -18.0% | -0.1% | -1.1 | -74.5*
Cc1ccc(C)c(N2CCN(C(=O)C3CCC(CNS(=O)(=O)c4ccc(Br)s4)CC3)CC2)c1 (stereo not drawn) | / | / | 4.0% | / | -4.7
Cc1ccc(-c2nc(C(=O)NCC3CCCO3)cc3c2[nH]c2ccccc23)cc1 (stereo not drawn) | / | ? | -0.3% | -14.2 | /
Cn1c(=O)cc(SCC(=O)NCCCN2CCOCC2)c2ccccc21 | 22.4µM* | -1.6% | 12.5% | 3.3 | -0.6
CCc1ccc(NC(=O)C2CCCN(S(=O)(=O)c3cnc[nH]3)C2)cc1 (stereo not drawn) | -18.9% | 10.4% | -2.4% | -8.8 | -115.6*
COc1ccc(/C=C/C(=O)Nc2ccc(C)c(S(=O)(=O)N3CCOCC3)c2)cc1 | / | 31.6µM* | / | -32.0 | /
COc1ccc(CNC(=O)CCc2nnc3ccc(N4CCC5(CC4)OCCO5)nn23)cc1 | 0.1% | 6.4% | ? | 7.2 | 13.9
COc1ccc(CC(=O)Nc2cccc(-c3nnc(-c4cccc(C)c4)o3)c2)cc1OC | 15.9% | 31.6µM* | 0.3% | -92.4* | -20.1
COc1ccc(-c2nc(C(=O)NCC3CCCO3)cc3c2[nH]c2ccccc23)cc1 (stereo not drawn) | / | 28.2µM* | 4.0% | -13.7 | /
Cc1cccc(-c2nc(CSCC(=O)N3CCN(c4ccccn4)CC3)c(C)o2)c1 | -14.4% | 31.6µM* | -2.3% | -36.6 | -5.9
Cc1c(C#N)c2ncn(CCCN(C)C)c(=O)c2n1-c1ccccc1 | -0.3% | 6.4% | 0.9% | -7.6 | -8.7
SMILES | gsp ag | gsp antag | RXFP1 agonist | TSHR antag | RXFP1 antag
CCOc1ccc(NC(=O)CSc2ncc3c(n2)-c2ccc(Cl)cc2N(Cc2ccccc2)S3(=O)=O)cc1 | / | / | 11.2µM* | / | -4.2
COc1cc(/C=N/Nc2nc(N3CCCC3)nc(N3CCCC3)n2)ccc1OCc1ccccc1F | 1.0% | ? | -1.1% | -70.6* | 4.8
COc1ccc(/C=C/C(=O)N2CCN(C)CC2)cc1OC | 28.2% | 1.9% | -1.9% | -122.0* | -5.1
O=c1oc(C2(O)CCCCC2)cc2ccc(/C=C/c3ccc(F)cc3)cc12 | / | -10.5% | 3.0% | -79.0* | /
COc1ccc(C(=O)N2c3nc(-c4ccco4)nn3C3(CCCCC3)[C@@H]3CCCC[C@@H]32)cc1OC | / | / | 0.1% | / | -25.7
O=C/C=C/c1c(-c2ccccc2)cc2oc3ccccc3cc1-2 | 15.9% | -7.1% | 2.1% | -14.6 | -90.5*
O=C(Nc1cccc2ccccc12)c1ccccc1 | -1.4% | 7.0% | 0.9% | -82.0* | 2.9
COc1cccc(C(=O)Nc2ccccc2N2CCCC2)c1 | 4.7% | -6.7% | 0.8% | 3.7 | 5.6
Cc1ccc(C(=O)Nc2cccc(C(=O)OCc3cc(=O)n4c5c(sc4n3)CCCC5)c2)cc1 | / | / | 2.6% | / | -9.8
CC1=NN(c2ccccc2)C(=O)/C1=C/C=C/c1ccc(N(C)C)cc1 | 4.6% | 35.5µM* | -19.3% | -4.3 | -20.9
CCOc1ccc(Oc2ccc(Cl)cc2NC(=O)C2=COCCO2)cc1 | 0.3% | -6.7% | -0.4% | -2.0 | -5.6
COc1ccc(NS(=O)(=O)c2cccc(NC(=O)c3ccc(Cl)nc3)c2)cc1 | 5.3%[15.4 µM] | ? | 4.3% | -45.1 | -71.2*
CCOC(=O)NC(=O)/C(C#N)=N/Nc1ccc(F)cc1 | 19.6% | 25.1µM* | 0.3% | 6.5 | 5.3
CN(CCOc1ccc(Cl)cc1)C(=O)c1cc(-c2ccco2)nc2ccccc12 | -3.1% | ? | 2.6% | -19.6 | -69.6*
Cc1ccc(Cl)cc1-n1c(=O)c2sc3ccccc3c2n(Cc2ccccc2)c1=O | / | / | 2.7% | / | /
N#Cc1c(C(F)(F)F)cc(-c2ccccc2Cl)[nH]c1=O | 15.2% | 28.2µM* | 3.4% | -20.9 | -110.0*
CCCN(C(=O)c1coc(=O)c2ccccc12)c1ccccc1C | / | / | -4.0% | / | /
COc1ccc(NC(=O)Cn2c(=O)n(Cc3ccccc3Cl)c(=O)c3cc(OC)c(OC)cc32)cc1OC | / | / | 25.1µM* | / | /
COc1ccc(NC(=O)c2nn(C)c3c2CS(=O)(=O)c2ccccc2-3)cc1Cl | / | / | -3.2% | / | 5.5
CSc1nc(C)cc(SCC(=O)Nc2ccccc2)n1 | 31.6µM* | ? | 1.7% | -2.1 | -8.5
CCOC(=O)c1nnn(-c2nonc2N)c1CN1CCCCCC1 | -25.7% | -4.4% | 4.0% | 6.4 | -2.2
CNc1snc(C)c1C(=O)OC(C)C(=O)Nc1ccccc1 (stereo not drawn) | -26.5% | -0.9% | 2.6% | -4.6 | -8.8
S=c1[nH]ccc2ccccc12 | 5.01µM* | 28.0% | / | / | 6.5
CC(=O)OCC(=O)[C@@]12N=C(C)O[C@@H]1C[C@H]1[C@@H]3CCC4=CC(=O)C=C[C@]4(C)[C@H]3[C@@H](O)C[C@@]12C | / | / | / | / | 0.6
O=C(Nc1ccc(N2CCN(C(=O)c3ccco3)CC2)c(Cl)c1)c1cc2ccccc2o1 | -9.1% | ? | 3.5% | ? | -5.2
Cc1cccc(-n2nnnc2S(C)(=O)=O)c1 | / | / | 0.4% | / | -83.9*
